Activity calls are given as the source filed them.

Results on 9 compounds are retold here after PubChem BioAssay.

Test [1] can be described thus: small molecules captured by biotinylated probe aFSTL3 – biochemical, small-molecule microarray, fluorescence 635/667, stem cell growth factor project, primary screen (AID 1064).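 Also: measures binding of the biotinylated anti-FSTL3 antibody to printed compounds.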 The conditions noted are these: higher = more signal.
Test [2] is described as follows: binders from COS7 lysate, DM2A8 probe, primary screen, torsin A project, cell lysate, small-molecule microarray, fluorescence 635/667 (AID 1065). The note with it: higher = more signal, COS7 lysate expressing mutant human TOR1A.
Test [3] can be described thus: small molecules captured by biotinylated probe aFGF2 – biochemical, small-molecule microarray, fluorescence 635/667, stem cell growth factor project, primary screen (AID 1067).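 Also: measures binding of biotinylated aFGF2 protein to printed compounds on slides; z-score merges feature fluorescence and signal-to-noise across triplicate slides.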 The conditions noted are these: higher = more signal.
Test [4] in a line: small molecules captured by biotinylated probe aFGF10 – biochemical, small-molecule microarray, fluorescence 635/667, stem cell growth factor project, primary screen (AID 1071).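 Also: score merges 667 nm spot intensity and signal to noise from triplicate slides.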 The note with it: higher = more signal.
The target of test [5] is Neurogenic locus notch homolog protein 2 (Homo sapiens) (UniProt Q04721). The test is described as follows: small molecules binding Notch2 protein – biochemical, small-molecule microarray, 635 nm fluorescence, stem cell growth factors, primary screen (AID 1073). The conditions noted are these: higher = more signal.
Test [6] has as its target Pro-neuregulin-1, membrane-bound isoform (Homo sapiens) (UniProt Q02297). The test is described as follows: small molecules binding neuregulin-1 protein – biochemical, small-molecule microarray, fluorescence 635/667, psychiatric disease protein project, primary screen (AID 1075).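 Also: score combines 667 nm spot fluorescence with signal to noise.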 The conditions noted are these: NRG1 binding, 635 nm fluorescence, higher = more signal.
Test [7] relates to Neuregulin-1 EGF-like domain. The test is described as follows: small molecules binding NRG1 EGF domain – biochemical, small-molecule microarray, 635 nm fluorescence, primary screen (AID 1081).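 Also: binding of the protein to compounds printed on small-molecule microarray slides.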 The conditions noted are these: higher = more signal.
The nature of test [8]: FRG1 expression reporter modulators in myotubes – cell-based, C2C12 myotubes, firefly/Renilla luciferase, luminescence, FRG1 inhibition for FSHD, primary screen (AID 1084). The note with it: FRG1 promoter luciferase, higher = more signal, called active from +8 up or from −8 down.
Test [9] can be described thus: small molecules captured by biotinylated probe aFST – biochemical, small-molecule microarray, fluorescence 635/667, stem cell growth factor project, primary screen (AID 1086).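 Also: score merges 667 nm fluorescence with signal-to-noise of each printed compound spot.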 The note with it: higher = more signal.
Test [10] is described as follows: binders of probe aHhip on microarray, primary screen, stem cell growth factor project, biochemical, small-molecule microarray, fluorescence 635/667 (AID 1087).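 Also: score merges spot fluorescence at 667nm with spot signal to noise ratio.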 The note with it: higher = more signal.
Test [11] deals with PRMT1 (protein arginine N-methyltransferase 1). The test is described as follows: small molecules binding arginine methyltransferase PRMT1 – biochemical, small-molecule microarray, 635 nm fluorescence, primary screen (AID 1088).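 Also: binding of Prmt1 protein to compounds spotted on small-molecule microarray slides.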 The note with it: higher = more signal.
Test [12] in a line: growth effects on S. cerevisiae YJM789 – YJM789 clinical isolate, OD600, 24 h, basal, primary screen (AID 1089).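 Also: growth of clinical yeast isolate S. cerevisiae YJM 789 seeded 1000 cells per well; test concentration not given here.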 The note with it: higher = more signal, called active from +8 up or from −8 down.
Test [13] is described as follows: S. pombe growth modifiers, basal conditions – strain 972, OD600, 24 h, no modulator, primary screen (AID 1090).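 Also: basal condition with compound alone and no growth modifier present; test concentration not given here.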 The note with it: S. pombe 972 growth, higher = more signal, called active from +8 up or from −8 down.
Test [14] in a line: budding yeast growth modifiers under rapamycin – strain BY4716, OD600, 96 h, primary screen (AID 1091). Also: test concentration not given here. The conditions noted are these: S. cerevisiae BY4716 + rapamycin, higher = more signal, called active from +8 up or from −8 down.
For test [15], the target named is Torsin-1A-interacting protein 2 (Homo sapiens) (UniProt Q8NFQ8). The test is described as follows: small molecules binding lysate-expressed LULL1 – cell lysate, human LULL1 lysate, 635/667 nm fluorescence, primary screen (AID 1092).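 Also: score merges per-feature 667 nm fluorescence with signal-to-noise.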 The conditions noted are these: small-molecule microarray, hLULL1 lysate binding, 635 nm fluorescence; higher = more signal.
Test [16] can be described thus: optical density change of DRC41 E. coli – strain DRC41, OD650, 24 h, E. coli filamentation project, primary screen (AID 1093).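 Also: MC1000 strain lacking acrAB efflux and sulA so SOS filamentation is blocked; test concentration not given here.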 The note with it: E. coli DRC41 growth, higher = more signal, called active from +8 up or from −8 down.
A short description of test [17]: probe aLefty2 binding to arrayed compounds – biochemical, biotinylated probe, 635/667 nm fluorescence, primary screen (AID 1094).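 Also: score merges spot fluorescence near 667 nm with spot signal-to-noise ratio.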 The conditions noted are these: small-molecule microarray, higher = more signal.
The subject of test [18] is Noggin (protein binding on small-molecule microarray). The test is described as follows: small molecules binding Noggin protein – biochemical, 635/667 nm fluorescence, primary screen (AID 1095).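 Also: score merges 667 nm feature fluorescence with signal to noise over triplicate slides.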 The conditions noted are these: 635 nm fluorescence, higher = more signal.
The target in test [19] is Neurogenic locus notch homolog protein 3 (Homo sapiens) (UniProt Q9UM47). The test is described as follows: small molecules binding NOTCH3 protein – biochemical, 635/667 nm fluorescence, primary screen (AID 1096). The conditions noted are these: small-molecule microarray, 635 nm fluorescence, higher = more signal.
A short description of test [20]: probe aEGFR binding to arrayed compounds – biochemical, biotinylated probe, 635/667 nm fluorescence, primary screen (AID 1097).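 Also: probe is a biotinylated anti-EGFR antibody binding compounds printed on slides; score combines fluorescence near 667 nm and signal to noise of each spot.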 The note with it: small-molecule microarray, higher = more signal.

Sequence of Pro-neuregulin-1, membrane-bound isoform (Homo sapiens) (Q02297 whole entry, looked up, the tested form may be a part, canonical isoform): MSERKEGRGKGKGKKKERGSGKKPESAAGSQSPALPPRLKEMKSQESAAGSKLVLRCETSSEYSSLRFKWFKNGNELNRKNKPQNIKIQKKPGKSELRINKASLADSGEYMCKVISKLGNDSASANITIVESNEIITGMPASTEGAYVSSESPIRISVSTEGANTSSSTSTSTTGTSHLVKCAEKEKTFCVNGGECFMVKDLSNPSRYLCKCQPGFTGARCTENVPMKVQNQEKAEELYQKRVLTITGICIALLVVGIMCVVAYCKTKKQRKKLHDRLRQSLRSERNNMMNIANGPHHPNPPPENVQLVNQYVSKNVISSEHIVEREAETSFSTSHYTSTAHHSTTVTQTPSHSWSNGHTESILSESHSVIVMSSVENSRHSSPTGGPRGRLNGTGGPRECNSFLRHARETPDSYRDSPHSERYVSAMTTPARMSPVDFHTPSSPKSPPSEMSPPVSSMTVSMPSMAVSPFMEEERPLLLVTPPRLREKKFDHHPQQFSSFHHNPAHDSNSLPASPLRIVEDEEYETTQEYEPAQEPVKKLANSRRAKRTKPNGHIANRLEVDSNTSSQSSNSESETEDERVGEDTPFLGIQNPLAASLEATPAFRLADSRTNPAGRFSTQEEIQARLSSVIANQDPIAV
Sequence of Neurogenic locus notch homolog protein 2 (Homo sapiens) (Q04721 whole entry, looked up, canonical isoform): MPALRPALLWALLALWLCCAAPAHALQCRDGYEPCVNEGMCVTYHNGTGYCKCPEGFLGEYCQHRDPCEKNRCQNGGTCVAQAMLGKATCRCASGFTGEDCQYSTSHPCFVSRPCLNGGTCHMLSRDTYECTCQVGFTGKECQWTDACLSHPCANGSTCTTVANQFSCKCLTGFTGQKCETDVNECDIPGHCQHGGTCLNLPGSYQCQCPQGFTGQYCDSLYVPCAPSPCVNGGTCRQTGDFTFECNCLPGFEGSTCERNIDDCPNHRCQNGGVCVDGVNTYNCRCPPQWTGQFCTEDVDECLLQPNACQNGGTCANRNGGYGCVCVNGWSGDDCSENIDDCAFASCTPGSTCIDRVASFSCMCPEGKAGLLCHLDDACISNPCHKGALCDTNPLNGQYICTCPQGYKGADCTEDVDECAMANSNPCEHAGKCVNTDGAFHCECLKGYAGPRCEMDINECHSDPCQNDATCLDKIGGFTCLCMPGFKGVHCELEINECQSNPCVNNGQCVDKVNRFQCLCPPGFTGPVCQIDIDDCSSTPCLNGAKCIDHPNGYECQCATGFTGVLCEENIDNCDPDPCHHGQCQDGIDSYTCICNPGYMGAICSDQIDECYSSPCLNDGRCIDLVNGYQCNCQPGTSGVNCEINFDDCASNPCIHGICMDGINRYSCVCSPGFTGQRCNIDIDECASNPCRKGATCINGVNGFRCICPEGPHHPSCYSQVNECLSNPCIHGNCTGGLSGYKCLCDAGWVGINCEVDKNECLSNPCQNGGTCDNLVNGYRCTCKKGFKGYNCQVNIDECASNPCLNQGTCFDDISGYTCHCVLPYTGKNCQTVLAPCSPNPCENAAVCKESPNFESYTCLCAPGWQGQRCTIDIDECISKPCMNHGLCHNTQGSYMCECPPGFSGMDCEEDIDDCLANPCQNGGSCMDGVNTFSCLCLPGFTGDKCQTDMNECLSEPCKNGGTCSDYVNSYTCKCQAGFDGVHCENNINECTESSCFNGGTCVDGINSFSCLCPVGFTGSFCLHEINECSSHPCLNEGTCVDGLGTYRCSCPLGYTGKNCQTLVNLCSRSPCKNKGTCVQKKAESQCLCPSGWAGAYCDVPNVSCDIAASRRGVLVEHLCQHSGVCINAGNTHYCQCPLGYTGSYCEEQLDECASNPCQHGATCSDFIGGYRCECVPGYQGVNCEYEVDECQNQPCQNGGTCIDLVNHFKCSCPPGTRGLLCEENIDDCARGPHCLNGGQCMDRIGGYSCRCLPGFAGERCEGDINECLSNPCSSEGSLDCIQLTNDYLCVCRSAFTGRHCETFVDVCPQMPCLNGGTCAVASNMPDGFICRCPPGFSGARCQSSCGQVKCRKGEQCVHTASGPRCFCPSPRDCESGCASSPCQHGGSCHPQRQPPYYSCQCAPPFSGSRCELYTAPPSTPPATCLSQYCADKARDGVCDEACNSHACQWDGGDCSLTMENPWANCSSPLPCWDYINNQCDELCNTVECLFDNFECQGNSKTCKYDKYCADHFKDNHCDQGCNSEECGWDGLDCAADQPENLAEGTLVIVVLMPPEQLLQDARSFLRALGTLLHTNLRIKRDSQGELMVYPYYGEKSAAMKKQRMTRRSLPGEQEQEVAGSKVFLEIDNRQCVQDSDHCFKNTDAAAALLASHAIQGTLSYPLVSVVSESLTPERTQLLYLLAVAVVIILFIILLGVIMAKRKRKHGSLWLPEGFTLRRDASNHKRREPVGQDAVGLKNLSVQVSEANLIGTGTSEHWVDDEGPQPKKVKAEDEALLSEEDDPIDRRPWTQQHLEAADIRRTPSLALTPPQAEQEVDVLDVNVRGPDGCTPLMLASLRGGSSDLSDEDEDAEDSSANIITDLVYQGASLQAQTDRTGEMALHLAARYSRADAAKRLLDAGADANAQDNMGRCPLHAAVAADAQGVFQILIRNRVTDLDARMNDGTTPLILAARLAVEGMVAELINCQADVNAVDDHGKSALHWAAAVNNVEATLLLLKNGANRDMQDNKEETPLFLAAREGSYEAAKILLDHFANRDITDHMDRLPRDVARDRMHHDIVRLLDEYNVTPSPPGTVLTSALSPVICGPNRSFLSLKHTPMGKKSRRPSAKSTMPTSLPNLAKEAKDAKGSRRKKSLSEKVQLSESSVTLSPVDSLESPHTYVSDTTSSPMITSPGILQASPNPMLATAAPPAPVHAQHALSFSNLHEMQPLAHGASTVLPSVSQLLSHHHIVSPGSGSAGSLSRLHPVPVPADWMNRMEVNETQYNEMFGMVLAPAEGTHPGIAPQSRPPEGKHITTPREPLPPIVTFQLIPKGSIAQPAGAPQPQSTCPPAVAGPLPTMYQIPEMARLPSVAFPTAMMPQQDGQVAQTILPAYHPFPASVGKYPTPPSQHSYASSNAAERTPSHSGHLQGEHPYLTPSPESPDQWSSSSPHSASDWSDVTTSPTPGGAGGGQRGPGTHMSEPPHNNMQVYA
Sequence of Torsin-1A-interacting protein 2 (Homo sapiens) (Q8NFQ8 whole entry, looked up): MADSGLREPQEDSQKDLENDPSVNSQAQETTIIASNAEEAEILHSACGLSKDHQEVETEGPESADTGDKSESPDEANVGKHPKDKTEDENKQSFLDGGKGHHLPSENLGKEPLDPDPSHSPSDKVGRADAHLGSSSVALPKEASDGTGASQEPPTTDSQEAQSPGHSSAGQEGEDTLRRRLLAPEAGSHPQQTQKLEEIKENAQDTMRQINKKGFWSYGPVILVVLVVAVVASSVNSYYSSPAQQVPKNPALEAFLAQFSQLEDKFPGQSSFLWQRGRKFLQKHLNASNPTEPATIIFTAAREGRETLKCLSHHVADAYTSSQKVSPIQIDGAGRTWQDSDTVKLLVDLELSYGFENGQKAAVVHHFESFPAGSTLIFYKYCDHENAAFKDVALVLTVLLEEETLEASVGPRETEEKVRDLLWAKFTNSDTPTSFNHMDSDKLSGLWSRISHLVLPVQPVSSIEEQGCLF

For the compound `O=C1c2ccccc2[C@@]2(Cc3ccccc3N(CCN3CCOCC3)C2=O)[C@H](c2ccc(CO)cc2)N1Cc1ccccc1`, the composite z-score in test [1] is -0.0459; in [2] it was -0.374; in test [3], -0.166; in [4], -0.318; in test [5] it was -0.933; in [6] it was -0.561. Also, the composite z-score in [7] was -0.86; in test [9], -0.0633; in [10], -0.0618; in [11] it was 1.08; in test [15] it was 1.4; in [17], -0.156. Also, the composite z-score in test [18] is -0.0855; in test [19] it was -0.038; in [20] it was -0.172. In addition, the z-score is -0.0352 (inactive) in [8]; -0.338 (inactive) in test [12]; 0.047 (inactive) in test [13]; -1.78 (inactive) in test [14]; 0.959 (inactive) in test [16].

Turning to `O=C(NCc1ccc(F)cc1)[C@H]1C[C@H]2C(=O)N[C@@H](Cc3ccccc3)C(=O)N2[C@H]1c1ccc(O)cc1`, the composite z-score in test [1] is 1.12; in [2] it was 0.949; in test [3] it was -0.185; in test [4], -0.685; in test [5], -0.878; in test [6], -0.242. Further, the composite z-score is 1.2 in [7]; -0.823 in [9]; -0.0645 in [10]; 0.53 in test [11]; 2.34 in test [15]; -0.118 in [17]. The composite z-score in test [18] is 0.223; in test [19], -0.75; in test [20], -0.268. The z-score in [8] is 1.1 (inactive); in test [12], 0.839 (inactive); in [13], 0.247 (inactive); in test [14], 2.14 (inactive); in test [16], 0.675 (inactive).

Turning to `CCCCN1CC=CC23O[C@@H]4C=CCOC(=O)[C@@H]4[C@H]2C(=O)N(CCCCCO)[C@@H]3C1=O` (stereo not given in full), the composite z-score in test [1] was 0.219; in test [2] it was -0.726; in test [3], -0.187; in [4], -0.32; in test [5], -0.661; in test [6], 0.967. The composite z-score was 1.34 in [7]; -0.603 in test [9]; -0.21 in test [10]; -0.0902 in test [11]; 3.04 in [15]; 0.0695 in [17]. In addition, the composite z-score in test [18] was -0.929; in test [19] it was -0.445; in [20], -0.268. The z-score in test [8] is -0.333 (inactive); in test [12], -0.404 (inactive); in [13] it was -0.244 (inactive); in test [14] it was -0.279 (inactive); in test [16], 1.34 (inactive).

Consider `C=CCOC(=O)[C@@H]1[C@H]2C(=O)O[C@H](c3ccccc3)[C@H](c3ccccc3)N2[C@H](c2ccc(OCCOC(=O)[C@@H]3C[C@@H]4C(=O)N[C@@H](CCCC[N+](C)(C)C)C(=O)N4[C@@H]3c3cccc(OCCO)c3)cc2)[C@@]12C(=O)Nc1ccc(I)cc12`, for which the composite z-score was determined as 0.443 in test [1]; 0.54 in test [2]; 0.0378 in test [3]; 0.291 in test [4]; 0.872 in test [5]; 0.498 in test [6]. The composite z-score is 1.23 in [7]; 0.493 in test [9]; -0.117 in test [10]; 1.56 in test [11]; 2.94 in [15]; -0.0063 in test [17]. The results for the composite z-score in [18], in [19] and in test [20] were 1.47, 1.13 and 0.0321, respectively. Besides, the z-score is 3.07 (inactive) in [8]; 1.02 (inactive) in test [12]; -0.945 (inactive) in test [13]; 0.115 (inactive) in test [14]; -0.674 (inactive) in [16].

For `CC(C)C[C@H]1NC(=O)[C@@]23C(=O)N[C@@H](Cc4ccccc4)C2[C@H](C)[C@@]2(C)O[C@H]2C3/C=C/C/C=C\CNC(=O)[C@H](Cc2ccccc2)NC1=O` (stereo not given in full), the composite z-score in [1] was -0.404; in [2], 0.443; in test [3], -0.0973; in test [4] it was 0.307; in [5], 0.349; in test [6], 1.04. The composite z-score in test [7] was 0.976; in test [9], 0.146; in test [10] it was -0.0994; in [11], 1.14; in test [15] it was 1.13; in test [17], -0.157. Also, the composite z-score is 1.39 in test [18], 0.937 in test [19] and -0.156 in test [20]. Moreover, the z-score in test [8] is 0.688 (inactive); in test [12] it was 0.871 (inactive); in test [13], -0.388 (inactive); in test [14] it was -0.332 (inactive); in test [16], 0.11 (inactive).

On to `CN1C(=O)C2C=CC(C(O)C3CC=CCC3)N(NC(=O)OC(C)(C)C)C2C1=O` (stereo not given), for which the composite z-score in test [1] was -0.138; in [2], 0.23; in test [3] it was 0.218; in test [4], 0.752; in test [5], 1.29; in test [6] it was 1.64. Further, the composite z-score in test [7] was 1.21; in [9], 0.879; in [10], -0.0296; in test [11], 1.14; in [15], 3.54; in test [17], -0.0379. For the same compound, the composite z-score in test [18] was 0.532; in test [19], 0.95; in [20], -0.0197. Further, the z-score in test [8] was 2.23 (inactive); in [12] it was 0.0125 (inactive); in test [13] it was 0.826 (inactive); in test [14] it was 0.259 (inactive); in test [16], -1.16 (inactive).

Regarding `COc1ccc(C(=O)Nc2ccc(CN3C(=O)[C@@]4(O[C@@H](CCn5cc([C@H](O)c6ccccc6)nn5)[C@H]([Si](C)(C)c5ccc(OC)cc5)[C@H]4C)c4ccccc43)cc2)cc1`, the composite z-score in [1] is -0.197; in test [2] it was 0.315; in test [3], 0.484; in test [4], -0.164; in [5], -0.244; in [6] it was 0.258. The composite z-score in test [7] was 1.05; in test [9], 0.217; in test [10], -0.0391; in test [11], 1.46; in test [15], 1.11; in test [17], -0.136. Besides, the composite z-score in test [18] is 0.323; in [19], 0.378; in [20], -0.134. Further, the z-score in test [8] was -2.48 (inactive); in test [12], 0.188 (inactive); in [13], -0.807 (inactive); in test [14], 1.66 (inactive); in [16], -0.351 (inactive).

Consider `O=C1C2C=CC(C(O)C3CCCCC3)N(Nc3ccc([N+](=O)[O-])cc3)C2C(=O)N1c1ccccc1` (stereo not given), for which the composite z-score in test [1] is 0.274; in [2], 0.167; in test [3], 0.0333; in [4] it was 0.239; in test [5] it was -0.795; in test [6] it was 1.33. For the same compound, the composite z-score in test [7] is 1.18; in [9], -0.688; in test [10], -0.236; in test [11], 1.56; in [15], 3.19; in test [17] it was -0.314. Moreover, the composite z-score in [18] is -0.995; in [19], -0.273; in test [20] it was -0.226. Further, the z-score is -1.48 (inactive) in test [8]; 0.139 (inactive) in test [12]; 0.341 (inactive) in [13]; 3.55 (inactive) in test [14]; -1.15 (inactive) in test [16].

As to `COCCCN1C(=O)[C@@]2(c3ccc([N+](=O)[O-])cc3)CC(=O)N(C3CCCCC3)[C@@H]2c2ccc(CO)cc21`, the composite z-score was -0.246 in test [1]; 0.178 in [2]; -0.153 in test [3]; -0.118 in test [4]; -0.537 in [5]; -0.214 in [6]. Further, the composite z-score in test [7] is 0.467; in test [9], -0.036; in [10], -0.134; in test [11] it was 0.996; in [15], -0.701; in test [17] it was -0.0782. The composite z-score is 0.549 in test [18], -0.37 in test [19] and -0.128 in [20]. In addition, the z-score in test [8] was 1.07 (inactive); in [12], 0.134 (inactive); in test [13] it was 0.734 (inactive); in test [14] it was -1.35 (inactive); in test [16] it was 0.56 (inactive).
